The values that follow come from PubChem BioAssay (EPA / NIEHS).

The source made the active and inactive calls. Rule for the calls: active = hit-call score of the fitted dose curve at least 0.9, where 1 is the maximum; inactive = score below 0.9.

The nature of experiment [1]: CEETOX_H295R_CORTIC: CeeTox H295R High-throughput Steroidogenesis Assay for Corticosterone (CORTIC) (AID 2283437).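 Note: corticosterone secreted into medium quantified by mass spectrometry.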 As to conditions: actives raise or lower the signal. The method, boiled down:
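Corticosterone secreted into medium is measured by reverse-phase HPLC with tandem MS following liquid-liquid extraction. Cells are forskolin-stimulated (10 uM, 48 h) before 48 h test exposure; activity fitted in both directions against DMSO.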

A short description of experiment [2]: CEETOX_H295R_CORTISOL: CeeTox H295R High-throughput Steroidogenesis Assay for Cortisol (AID 2283438).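 Note: cortisol secreted into medium quantified by LC-MS/MS.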 As to conditions: actives raise or lower the signal. Put shortly: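 H295R human adrenal cells were prestimulated 48 h with 10 uM forskolin, then exposed 48 h to test chemical (0.1% DMSO final). Medium cortisol was quantified by HPLC-MS/MS after MTBE extraction; bidirectional fitting relative to DMSO baseline.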

Experiment [3] in a line: CEETOX_H295R_DOC: CeeTox H295R High-throughput Steroidogenesis Assay for DOC (AID 2283439). As to conditions: actives raise or lower the signal. Put shortly: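 H295R adrenal cells prestimulated 48 h with 10 uM forskolin, then exposed 48 h to test chemical (0.1% DMSO final). Medium 11-deoxycorticosterone extracted with MTBE, quantified by HPLC-MS/MS; bidirectional fit versus DMSO baseline; MTT viability in same wells.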

Experiment [4] is described as follows: CEETOX_H295R_ESTRADIOL: CeeTox H295R High-throughput Steroidogenesis Assay for Estradiol (AID 2283440).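 Note: estradiol secreted into medium quantified by LC-MS/MS after dansyl derivatisation.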 As to conditions: actives raise or lower the signal. The method, boiled down: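 H295R, 48 h forskolin (10 uM) prestim → 48 h compound, 0.1% DMSO final. Estradiol in medium: MTBE extraction, dansyl chloride derivatization, LC-MS/MS. Fit bidirectional vs DMSO baseline; MTT viability in same wells.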

Experiment [5] is described as follows: CEETOX_H295R_ESTRONE: CeeTox H295R High-throughput Steroidogenesis Assay for Estrone (AID 2283441).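 Note: estrone secreted into medium measured by LC-MS/MS after dansyl derivatization.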 As to conditions: actives raise or lower the signal. Put shortly: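 H295R cells; 48 h forskolin (10 uM) prestimulation; 48 h compound exposure, 0.1% DMSO final. Medium estrone: MTBE extraction, dansyl derivatization, HPLC-MS/MS. Bidirectional fit vs DMSO.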
Experiment [6] is described as follows: CEETOX_H295R_PROG: CeeTox H295R High-throughput Steroidogenesis Assay for Progesterone (PROG) (AID 2283442).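 For AC50: human H295R adrenal cells primed with 10 µM forskolin before dosing.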 To be noted: actives raise or lower the signal. Put shortly:
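Progesterone read-out: HPLC-MS/MS on MTBE extracts of conditioned medium after 48 h chemical exposure of forskolin-primed (10 uM, 48 h) H295R cells. Gain or loss of signal was fitted relative to DMSO baseline.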

Read-out in experiment [7]: Tumor necrosis factor receptor superfamily member 6 (Homo sapiens) (UniProt P25445)
The experiment in a line: LTEA_HepaRG_FAS: Life Technologies and Expression Analysis (LTEA) Assay for Fas cell surface death receptor (FAS) using HepaRG (AID 2283447). To be noted: mRNA level, 48 h; actives raise or lower the signal. Put shortly:
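FAS transcript level was measured by TaqMan qRT-PCR against three housekeeping genes after 48 h chemical exposure. Cells were HepaRG, 0.5% DMSO vehicle, with a top concentration of 100 uM and half-log dilutions over eight points, in duplicate.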

Read-out in experiment [8]: Fatty acid synthase (Homo sapiens) (UniProt P49327)
The experiment in a line: LTEA_HepaRG_FASN: Life Technologies and Expression Analysis (LTEA) Assay for Fatty Acid Synthase (FASN) using HepaRG (AID 2283448). As to conditions: mRNA level, 48 h; actives raise or lower the signal. The method, boiled down: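 Differentiated human HepaRG cells were exposed for 48 h in serum-free induction medium to eight half-log concentrations up to 100 uM in 0.5% DMSO, in duplicate. FASN mRNA was quantified by TaqMan qRT-PCR, normalized to ACTB/GAPDH/POLR2A, and fitted bidirectionally against DMSO.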

Read-out in experiment [9]: Cyclin Dependent Kinase Inhibitor 1A (CDKN1A), CDKN1A (gene 1026)
The experiment can be described thus: LTEA_HepaRG_CDKN1A: Life Technologies and Expression Analysis (LTEA) Assay for Cyclin Dependent Kinase Inhibitor 1A (CDKN1A) using HepaRG (AID 2283450). To be noted: mRNA level, 48 h; actives raise or lower the signal. Put shortly:
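HepaRG, 48 h dosing, 8-pt half-log series from 100 uM top, 0.5% DMSO vehicle, duplicates. Readout: TaqMan qRT-PCR of CDKN1A transcript, housekeeping-normalized (ACTB, GAPDH, POLR2A). Up/down curve fit relative to DMSO.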

Read-out in experiment [10]: Cyclin D2 (CCND2), CCND2 (gene 894)
The experiment can be described thus: LTEA_HepaRG_CCND2: Life Technologies and Expression Analysis (LTEA) Assay for Cyclin D2 (CCND2) using HepaRG (AID 2283449). To be noted: mRNA level, 48 h; actives raise or lower the signal. The method, boiled down: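 Read-out is CCND2 mRNA level measured by qRT-PCR in human HepaRG liver cells and normalised to three housekeeping genes. Chemicals were applied for 48 h at up to 100 uM, with gain or loss fitted relative to 0.5% DMSO.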

Fatty acid synthase (Homo sapiens), sequence (P49327 whole entry, looked up): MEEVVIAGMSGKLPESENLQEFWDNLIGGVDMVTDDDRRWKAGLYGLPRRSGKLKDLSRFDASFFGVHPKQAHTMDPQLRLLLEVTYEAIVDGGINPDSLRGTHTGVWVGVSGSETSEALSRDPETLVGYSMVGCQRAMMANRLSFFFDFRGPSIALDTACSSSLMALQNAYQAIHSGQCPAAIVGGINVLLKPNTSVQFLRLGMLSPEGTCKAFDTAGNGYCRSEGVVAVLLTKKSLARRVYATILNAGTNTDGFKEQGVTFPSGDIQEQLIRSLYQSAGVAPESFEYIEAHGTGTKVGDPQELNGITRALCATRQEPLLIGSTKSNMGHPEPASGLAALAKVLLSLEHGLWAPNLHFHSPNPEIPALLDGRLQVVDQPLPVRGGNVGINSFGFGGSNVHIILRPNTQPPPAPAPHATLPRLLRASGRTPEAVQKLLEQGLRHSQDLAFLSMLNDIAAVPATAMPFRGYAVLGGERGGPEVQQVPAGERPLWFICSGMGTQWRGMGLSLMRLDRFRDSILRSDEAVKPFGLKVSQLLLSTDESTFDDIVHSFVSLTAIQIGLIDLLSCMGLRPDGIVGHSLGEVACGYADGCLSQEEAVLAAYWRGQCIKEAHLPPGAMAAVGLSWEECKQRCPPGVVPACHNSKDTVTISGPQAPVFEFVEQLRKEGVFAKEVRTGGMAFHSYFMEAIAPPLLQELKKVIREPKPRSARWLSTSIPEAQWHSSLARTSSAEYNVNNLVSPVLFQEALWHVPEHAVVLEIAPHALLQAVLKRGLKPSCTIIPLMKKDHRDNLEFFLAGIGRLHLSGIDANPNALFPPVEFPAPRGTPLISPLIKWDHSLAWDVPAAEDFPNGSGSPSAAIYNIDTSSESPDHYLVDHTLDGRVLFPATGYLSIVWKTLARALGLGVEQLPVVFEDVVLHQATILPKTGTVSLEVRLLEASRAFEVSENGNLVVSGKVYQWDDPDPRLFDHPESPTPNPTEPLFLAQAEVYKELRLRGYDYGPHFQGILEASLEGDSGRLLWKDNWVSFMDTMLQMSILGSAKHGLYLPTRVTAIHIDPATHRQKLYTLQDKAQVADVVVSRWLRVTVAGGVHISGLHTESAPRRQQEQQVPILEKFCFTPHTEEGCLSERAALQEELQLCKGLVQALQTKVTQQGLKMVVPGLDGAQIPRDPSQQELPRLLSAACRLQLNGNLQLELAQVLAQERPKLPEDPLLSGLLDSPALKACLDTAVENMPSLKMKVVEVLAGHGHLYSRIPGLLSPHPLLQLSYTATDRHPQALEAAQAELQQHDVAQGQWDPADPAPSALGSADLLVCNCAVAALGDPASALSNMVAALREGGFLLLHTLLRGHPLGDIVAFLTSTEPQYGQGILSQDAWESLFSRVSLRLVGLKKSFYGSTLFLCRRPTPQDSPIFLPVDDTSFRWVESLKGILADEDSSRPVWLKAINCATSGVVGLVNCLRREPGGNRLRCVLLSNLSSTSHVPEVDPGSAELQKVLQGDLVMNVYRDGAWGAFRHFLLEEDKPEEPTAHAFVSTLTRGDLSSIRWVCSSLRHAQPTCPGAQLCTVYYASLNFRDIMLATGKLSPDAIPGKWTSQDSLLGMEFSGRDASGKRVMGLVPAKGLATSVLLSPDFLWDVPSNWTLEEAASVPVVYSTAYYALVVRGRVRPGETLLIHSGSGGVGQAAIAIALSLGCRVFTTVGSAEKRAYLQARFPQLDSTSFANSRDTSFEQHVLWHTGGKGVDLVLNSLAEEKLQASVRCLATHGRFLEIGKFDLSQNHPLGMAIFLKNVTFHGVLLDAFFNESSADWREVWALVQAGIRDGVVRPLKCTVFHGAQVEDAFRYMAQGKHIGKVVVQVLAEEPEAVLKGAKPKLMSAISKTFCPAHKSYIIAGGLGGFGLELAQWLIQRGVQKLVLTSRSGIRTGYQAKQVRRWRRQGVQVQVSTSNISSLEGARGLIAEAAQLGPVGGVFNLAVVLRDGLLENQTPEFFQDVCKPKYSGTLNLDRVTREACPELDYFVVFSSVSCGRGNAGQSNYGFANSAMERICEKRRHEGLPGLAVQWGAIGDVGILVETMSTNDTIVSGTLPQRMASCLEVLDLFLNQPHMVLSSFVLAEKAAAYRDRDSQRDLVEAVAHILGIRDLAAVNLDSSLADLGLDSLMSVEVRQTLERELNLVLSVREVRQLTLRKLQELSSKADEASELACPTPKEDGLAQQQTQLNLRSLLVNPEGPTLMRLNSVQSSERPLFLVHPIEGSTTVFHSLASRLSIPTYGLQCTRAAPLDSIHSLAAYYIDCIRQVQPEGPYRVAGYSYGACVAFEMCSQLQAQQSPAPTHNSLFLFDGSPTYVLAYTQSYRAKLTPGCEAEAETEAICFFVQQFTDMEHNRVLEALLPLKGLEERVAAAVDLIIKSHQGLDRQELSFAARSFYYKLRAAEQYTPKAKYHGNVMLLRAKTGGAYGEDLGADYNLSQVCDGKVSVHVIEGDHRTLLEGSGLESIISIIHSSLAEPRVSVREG

The AC50 is the concentration giving half of the maximal activity seen. Consider `CNC(=O)Oc1cccc2c1OC(C)(C)C2`, for which the result in experiment [1], in experiment [2], in [3], in experiment [4], in experiment [6] and in experiment [7] was inactive. In addition, the result in experiment [8] and in [9] was inactive. In addition, the AC50 in experiment [5] was 0.494 µM (active).
With `CC(C)(C)C(O)(CCc1ccc(Cl)cc1)Cn1cncn1` (configuration not stated), the outcome in experiment [1] and in experiment [7] was inactive. Besides, the AC50 in experiment [2] was 5.75 µM (active); in experiment [3], 0.26 µM (active); in experiment [6], 0.121 µM (active); in experiment [8], 3.08 µM (active); in [9], 88.7 µM (active).
Take `CCOC(=O)[C@]1(c2ccccc2)Oc2ccccc2[C@@H]1N`: the concentration at half-maximal activity (AC50) is 0.33 µM (active) in [1]; 2.9 µM (active) in experiment [2]; 2.52 µM (active) in [3]; 41.6 µM (active) in [8]; 78.3 µM (active) in experiment [9]. For the same compound, the outcome in experiment [6] and in experiment [10] was inactive.
On to `Nc1ccc(Oc2ccc(N)cc2)cc1`, for which the AC50 in [1] is 0.493 µM (active); in [2], 26.9 µM (active); in [3], 1.21 µM (active); in experiment [6], 9.14 µM (active). Also, the call in [7], in experiment [8] and in experiment [9] was inactive.
For `Oc1ccc2ccc3cccc4ccc1c2c34`, the results for the AC50 in experiment [1], in experiment [2] and in [3] were 25.5 µM (active), 35.7 µM (active) and 12.9 µM (active), respectively. Moreover, the call in experiment [6], in experiment [7], in experiment [8] and in experiment [9] was inactive.
Regarding `CCCCCCCCCCCCCN1CC(C)OC(C)C1` (configuration not stated), the compound was called inactive in [1], in experiment [2], in experiment [4], in [5], in experiment [7] and in [8]. For the same compound, in experiment [9], the call was inactive. The AC50 in experiment [3] is 6.39 µM (active); in experiment [6], 8.46 µM (active).
For `Cc1ccc(N)c(N)c1`, the compound was called inactive in [1], in [2], in experiment [3], in experiment [6], in experiment [7] and in experiment [8]. Besides, the call in experiment [9] was inactive.
As to `COP(=S)(OC)SCN1C(=O)c2ccccc2C1=O`, the result in experiment [1], in [2], in experiment [3], in experiment [6], in [7] and in [8] was inactive. The result in experiment [9] was inactive.
Turning to `CCN(CC)CCO`, the call in experiment [7], in experiment [8] and in experiment [9] was inactive.
With `O=C(N[C@H](c1ccccc1)[C@@H]1CN2CCC1CC2)c1c(Cl)ccc(C(F)(F)F)c1Cl`, the call in [7] and in experiment [9] was inactive. For the same compound, in experiment [8], the AC50 is 76.8 µM (active).
With `CN(C)C(=O)Nc1ccc(Cl)cc1`, the compound was classed as inactive in experiment [7], in experiment [8] and in experiment [9].
As for `CCN(CC)N=O`, the call in experiment [7], in [8] and in experiment [9] was inactive.
For `Brc1ccc(Oc2ccccc2)cc1`, the call in experiment [7], in experiment [8] and in [9] was inactive.
As to `ClCCOCCCl`, the call in experiment [7], in experiment [8] and in experiment [9] was inactive.
For `Clc1ccc(C(c2ccc(Cl)cc2)C(Cl)(Cl)Cl)cc1`, the outcome in experiment [7] and in [9] was inactive. In addition, in experiment [8], the AC50 was 66.6 µM (active).
For the compound `Nc1ccc([N+](=O)[O-])cc1`, the result in experiment [7], in experiment [8] and in [9] was inactive.
Consider `CCNS(=O)(=O)C(F)(F)C(F)(F)C(F)(F)C(F)(F)C(F)(F)C(F)(F)C(F)(F)C(F)(F)F`, for which the outcome in [7] and in experiment [9] was inactive. The concentration at half-maximal activity (AC50) in experiment [8] is 48.2 µM (active).
As to `CCCCC(CC)COC(=O)c1ccc(C(=O)OCC(CC)CCCC)c(C(=O)OCC(CC)CCCC)c1` (configuration not stated), the compound was classed as inactive in [7], in experiment [8] and in experiment [9].
As to `CN(C)c1ccccc1`, the outcome in experiment [7], in experiment [8] and in [9] was inactive.
Take `COc1cc(C=O)cc2c1[C@H](COC(N)=O)[C@]1(OC(C)=O)ON2C[C@H]2[C@@H]1N2C(C)=O`: the AC50 in [7] was 88.1 µM (active). Also, the call in experiment [8] and in experiment [9] was inactive.
For `CC(C)COC(=O)c1ccccc1C(=O)OCC(C)C`, the compound was called inactive in experiment [7], in experiment [8] and in experiment [9].
With `c1ccc2c(c1)oc1ccccc12`, the result in [7], in experiment [8] and in experiment [9] was inactive.
`C=CCc1ccc2c(c1)OCO2`: the call in [7], in experiment [8] and in [9] was inactive.
For the compound `CN(C)[C@@H]1C(=O)C(C(N)=O)=C(O)[C@@]2(O)C(=O)C3=C(O)c4c(O)cccc4[C@@](C)(O)[C@H]3C[C@@H]12`, the compound was called inactive in experiment [7], in experiment [8] and in [9].
For the compound `COC(=O)Nc1nc2ccccc2[nH]1`, the compound was called inactive in [7], in [8] and in [9].
On to `CCC[CH2][Sn]([Cl])([CH2]CCC)[CH2]CCC`, for which the AC50 in experiment [8] is 2.86 µM (active); in experiment [9] it was 88.1 µM (active).
In the case of `C[N+](C)(C)CC1CO1` (configuration not stated), the call in experiment [7], in experiment [8] and in [9] was inactive.
For `c1ccc(C2CO2)cc1` (configuration not stated), the compound was called inactive in experiment [7], in experiment [8] and in experiment [9].
As for `CC(C)(OOC(C)(C)c1ccccc1)c1ccccc1`, the outcome in experiment [7], in [8] and in experiment [9] was inactive.
As for `CCCCOC(=O)c1ccccc1C(=O)OCc1ccccc1`, the compound was classed as inactive in [7], in [8] and in [9].
Consider `CO[C@@H]1[C@H](OC(=O)NC(=O)CCl)CC[C@]2(CO2)[C@H]1[C@@]1(C)O[C@@H]1CC=C(C)C`, for which the result in [7], in experiment [8] and in [9] was inactive.
For the compound `O=Cc1ccco1`, the call in [7], in [8] and in [9] was inactive.
As to `[O-][Cl+]O`, the result in experiment [8] and in [9] was inactive.
For `CC(O)CCO` (configuration not stated), the compound was classed as inactive in experiment [7], in [8] and in experiment [9].
Take `CC(C)(C)OOC(=O)c1ccccc1`: the result in experiment [7], in [8] and in experiment [9] was inactive.
As to `Clc1ccc(Cl)c(Cl)c1`, the call in experiment [7], in experiment [8] and in [9] was inactive.
